Results reported in the supplement of paper PMC9948646.

test system: gramicidin D channels in DC22:1PC lipid vesicles (bilayer-modifying potency); assay: initial Tl+ fluorescence quench rate relative to no-drug control (NormRate, gramicidin monomer-dimer shift) (ratio (fold of control)); higher = stronger bilayer-modifying effect (equilibrium shifted toward conducting dimers), active = 1.5 or more; details: 10 µM; lipid concentration 50 µM; temperature: 25 °C
Experimental: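 Stopped-flow fluorescence quench assay: ANTS-loaded DC22:1PC large unilamellar vesicles doped with gramicidin D (1:2000), 50 µM lipid, equilibrated 10 min with 10 µM drug (0.1% DMSO), mixed with Tl+ quench buffer at 25°C. Initial quench rate (Tl+ influx) was fitted with a modified stretched exponential and normalised to the no-drug control rate (NormRate); duplicates from two independent LUV preparations (triplicates for 7 drugs).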

| SMILES | initial Tl+ fluorescence quench rate |
| --- | --- |
| CCCCc1ccc(C(=O)Nc2nccc3ccccc23)nc1 | 1.33 (inactive) |
| COc1ccc(-c2nnc3ccc(-c4cccc(C(C)C)c4)cn23)cc1OC | 2.38 (active) |
| C[C@]1(O)C[C@@H](c2nc(-c3ccc4ccc(-c5ccccc5)nc4c3)c3c(N)nccn32)C1 | 1.59 (active) |
| C[C@H]1COC2(CCN(c3nc(=O)c4cc(C(F)(F)F)cc([N+](=O)[O-])c4s3)CC2)O1 | 1.08 (inactive) |
| Cc1ccc(NC(=O)c2nc[nH]c2C(=O)Nc2nc3ccccc3[nH]2)c(C)c1 | 1.88 (active) |
| Cc1cc(Nc2ccncc2)n2nc(C)c(-c3ccccc3Cl)c2n1 | 1.03 (inactive) |
| CCCCCCCCCCCCCCCCOP(=O)([O-])OCC[N+](C)(C)C | 2.31 (active) |
| [H]/N=C(\N)c1ccc(OCCCCCOc2ccc(/C(N)=N\[H])cc2)cc1 | 1.02 (inactive) |
| Cc1cccc(-c2nc(Nc3ccncn3)c3sccc3n2)n1 | 1.81 (active) |
| COc1ccc2nc(C)cc(OCC(=O)Nc3ccccc3OC)c2c1 | 1.11 (inactive) |
| CCN(CC)S(=O)(=O)c1ccc(C(=O)Nc2cc(C)nn2-c2nc(C)c(C)c(=O)[nH]2)cc1 | 1.57 (active) |
| O=C(NCCN1CCCC1)c1cc(NCCCCN2CCC(F)(F)CC2)nc2ccc(Cl)cc12 | 1.92 (active) |
| O=C(NCCc1ccccc1)c1cc(-c2cccnc2)cnc1NCC1CC1 | 2 (active) |
| O=C(c1ccco1)N(CCCn1ccnc1)c1nc2c(Cl)cccc2s1 | 1.24 (inactive) |
| [H]/N=C(\N)c1ccc(-n2cc(-c3cc(/C(N)=N/[H])ccc3OC)nn2)cc1 | 1.05 (inactive) |
| Cc1cc(OCC(=O)NCc2ccccc2)c2cc(Br)ccc2n1 | 1.45 (inactive) |
| Clc1cccc(CO[C@H]2CCc3ccccc3[C@@H]2n2ccnn2)c1 | 1.37 (inactive) |
| c1cncc(NCc2ccc(-c3cc4ccncc4cc3OC3CCNCC3)s2)c1 | 1.32 (inactive) |
| Brc1cncc(-c2cc(NCCCn3ccnc3)nc(-c3ccccc3)n2)c1 | 2.73 (active) |

| SMILES | initial Tl+ fluorescence quench rate |
| --- | --- |
| CC(C)(C)OC(=O)N1CCC(Cn2nc(-c3cnc4ccccc4c3)c3c(N)ncnc32)CC1 | 1.57 (active) |
| COc1cccc(-c2nc3c(N4CCCC4)cccc3n2C[C@H]2CCCN2)n1 | 1.21 (inactive) |
| CC(C)(C)C(=O)N(CCCCCCN1C[C@H](O)[C@@H](O)[C@H](O)[C@H]1CO)C1CCCCCC1 | 1.15 (inactive) |
| CN1CCC[C@H]1CCO[C@](C)(c1ccccc1)c1ccc(Cl)cc1 | 2.33 (active) |
| Cc1cnc(CCNC(=O)c2cc(-c3ccc(Cl)cc3)cs2)[nH]1 | 1.34 (inactive) |
| COc1ccc(O[C@H](C)C(=O)Nc2ccc(Cl)cc2C)cc1 | 1.05 (inactive) |
| Cc1cccc(NC(=O)c2cc(S(=O)(=O)N(C)c3ccc(F)cc3)ccc2Cl)n1 | 1.5 (active) |
| CCn1cnc2c(Nc3cc(F)cc(F)c3)nc(C#N)nc21 | 1.21 (inactive) |
| CCOc1ccccc1C(=O)Nc1cccc(-c2nc3ncccn3c2C)c1 | 1.48 (inactive) |
| OCCc1ccc(Nc2nccc(-c3nnc4ccccn34)n2)cc1 | 1.01 (inactive) |
| Cc1cc(Cl)ccc1NC(=O)CCc1ccc(S(=O)(=O)NCC(C)C)cc1 | 1.42 (inactive) |
| CC[C@H](Sc1nc2ccccc2o1)C(=O)Nc1nnc(C)s1 | 1.3 (inactive) |
| NC[C@@H](c1cccs1)S(=O)(=O)c1ccccc1 | 1.36 (inactive) |
| FC(F)(F)c1cccc(-c2nc3c(NCc4ccncc4)nccc3[nH]2)c1 | 1.76 (active) |
| Nc1ncc(Br)cc1-c1nc2cc(Cl)cnc2[nH]1 | 1.06 (inactive) |
| CC1=NN(c2nc3ccccc3s2)C(=O)[C@@H]1Cc1cccc2ccccc12 | 2.18 (active) |
| C[C@@H](Oc1ccccc1)C(=O)Nc1nc(-c2ccccn2)cs1 | 1.29 (inactive) |
| Clc1ccc(-n2cc(COc3ccnc4ccccc34)nn2)cc1 | 1.13 (inactive) |
| Cc1ccc(NC(=O)c2cc(S(=O)(=O)NC(C)(C)C)ccc2C)nc1 | 1.21 (inactive) |
